Screening results from PubChem BioAssay.
Sfp PPTase inh: inhibitors of Bacillus subtilis Sfp phosphopantetheinyl transferase | Potency, µM, for the others: largest response in the series, negative = inhibition, usual class: inhibitors | 310,000 compounds, 3.5% hits | AID 1490 | Q9F4F7 | Biochemical Sfp PPTase activity, qHTS;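 further: the enzyme is Sfp with the accession as filed and its product quenches rhodamine fluorescence; 0% = enzyme reaction without inhibitor and -100% = no enzyme wells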
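Reaction rates are the 30-min fluorescence difference (ex 525, em 598 nm) in wells containing 15 nM Sfp, 5 uM rhodamine-CoA and 12.5 uM BHQ-2-YbbR at pH 7.6 with 10 mM MgCl2.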
HP1b chromo inh: inhibitors of HP1-beta chromodomain binding to methylated histone tails | Potency, µM (series often up to 114 µM), without a hit: at the top dose activity change, negative = inhibition, most hits filed as inhibitors | 390,000 compounds, 0.56% hits | AlphaScreen HP1-beta / biotin-H3K9me3 peptide binding | P83916; further: nearly all actives have a fitted effect of over 70% in size
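Compound inhibition of the preformed complex between 50 nM HP1-beta and 50 nM biotinylated H3K9me3 peptide was read by AlphaScreen. Buffer was PBS pH 7.4 with 0.01% Tween-20. Incubations ran 30 min at room temperature, with 10 ug/mL donor/acceptor beads.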
BAZ2B block: inhibitors of human BAZ2B bromodomain. AID 504333. Potency, µM (highest dose often 114 µM), for the others: at the highest dose activity change, negative = inhibition, actives largely listed as inhibitors. AlphaScreen BAZ2B-H3K14Ac peptide displacement. 360,000 compounds, 4.4% hits. Q9UIF8; further: on the % scale 0 is the no-effect control and ±100 the full control effect; nearly all actives have a fitted effect of over 60% in size
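Multi-concentration screen (max 110 uM) measuring displacement of acetylated histone H3 peptide from BAZ2B by AlphaScreen, using 50 nM protein, 50 nM peptide and 10 ug/mL streptavidin donor plus Ni-chelate acceptor beads.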
JMJD2A Tudor: inhibitors of human JMJD2A Tudor domain | O75164 | Potency, µM (series often up to 114 µM), for the others: top-dose activity change, negative = inhibition, actives largely listed as inhibitors | 390,000 compounds, 4.4% hits | AID 504339 | AlphaScreen JMJD2A-Tudor / H3K4me3 peptide binding; further: on the % scale 0 is the no-effect control and ±100 the full control effect; nearly all actives have a fitted effect of over 50% in size
G9a block: inhibitors of human histone lysine methyltransferase G9a. AID 504332. Q96KQ7. G9a H3K9 monomethylation, AlphaScreen, 2 h. Potency, µM (doses to about 102 µM), for inactives: at the top dose activity, negative = inhibition, most hits filed as inhibitors. 350,000 compounds, 8.8% hits; further: on the % scale 0 is the no-effect control and ±100 the full control effect; nearly all actives have a fitted effect of over 75% in size
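Signal arises when biotinylated H3K9 peptide, once monomethylated, bridges streptavidin donor and antibody-captured acceptor beads. Enzyme at 20 nM was preincubated 15 min with test compounds; peptide 500 nM and SAM 20 uM then reacted for 2 h.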
An asterisk follows results filed as active; [ ] = another dose, or the depositor's remark. Only some compounds are listed: those with a hit (about 12% of all), similar ones and a draw of the others. The call rests on the fitted dose curve; in most records, active means well fitted curve in the direction sought with a large enough effect; inconclusive means small, poorly fitted or top-dose-only effect, or another doubt; inactive means no such curve, though single readings can be large; an effect the other way counts as inactive or inconclusive. Potency means the concentration at half of the fitted maximal effect.

How did Cc1noc(C)c1NC(=O)N(C)C[C@H]1Oc2ccc(NS(=O)(=O)c3cn(C)cn3)cc2C(=O)N([C@H](C)CO)C[C@@H]1C do in these assays?
HP1b chromo inh: 46.2%; JMJD2A Tudor: -7.9%

How did Cn1cnnc1Sc1c([N+](=O)[O-])ncn1C do in these assays?
Sfp PPTase inh: 10.8%

What do the screens show for `N#Cc1c(NC(=O)c2ccco2)sc2c1CCC2`?
Sfp PPTase inh: -3.9%; HP1b chromo inh: inconclusive; BAZ2B block: -17.1%; JMJD2A Tudor: 50.1µM*; G9a block: 89.1µM*

Results for O=C(Cn1cnc2cc([N+](=O)[O-])ccc2c1=O)Nc1ccc2c(c1)OCO2 ?
Sfp PPTase inh: 5.3%; HP1b chromo inh: 22.4%; BAZ2B block: inconclusive; JMJD2A Tudor: -16.7%; G9a block: 39.8µM*

How did c1ccc(Nc2ccccc2Nc2ccccn2)nc1 do in these assays?
Sfp PPTase inh: 5.5%; HP1b chromo inh: 12.2%; BAZ2B block: -6.5%; JMJD2A Tudor: -20.5%; G9a block: inconclusive

What do the screens show for `O=C1NC(=Nc2ccc3ccccc3c2)S/C1=C/c1ccco1`?
Sfp PPTase inh: 70.8µM*; HP1b chromo inh: 8.5%; BAZ2B block: 20µM*; JMJD2A Tudor: inconclusive; G9a block: 50.1µM*

What do the screens show for `COc1ccc(C(=O)NC(c2ccccc2Cl)c2cc(Cl)c3cccnc3c2O)cc1` (configuration not stated)?
HP1b chromo inh: 27.2%; BAZ2B block: 8.5%; JMJD2A Tudor: inconclusive; G9a block: 20.1%[59 µM]

Results for Cc1ccc2cn[nH]c2c1NC(N)=S ?
Sfp PPTase inh: 7.5%; HP1b chromo inh: 29.8%; BAZ2B block: -12.4%; JMJD2A Tudor: 0.0%; G9a block: inconclusive

What do the screens show for `CSc1ccc(C=NNc2ccc(S(=O)(=O)Nc3ccccc3C(=O)O)cc2[N+](=O)[O-])cc1`?
HP1b chromo inh: 20µM*; JMJD2A Tudor: 20µM*

How did C/C(=N\N1CCN(C2c3ccccc3-c3ccccc32)CC1)c1cccnc1 do in these assays?
Sfp PPTase inh: -11.9%; HP1b chromo inh: -20.7%; BAZ2B block: inconclusive; JMJD2A Tudor: inconclusive; G9a block: 19.7%[0.501 µM]

How did CCCC(=O)NC(NC(=S)Nc1ccc(S(N)(=O)=O)cc1)C(Cl)(Cl)Cl (configuration not stated) do in these assays?
Sfp PPTase inh: -2.7%; HP1b chromo inh: 4.6%; BAZ2B block: 2.0%; JMJD2A Tudor: -15.0%; G9a block: 44.7µM*

How did COc1ccc(NC(=O)C2CCCN2C(=O)NCc2ccccc2)cc1 (configuration not stated) do in these assays?
Sfp PPTase inh: 22.5%; HP1b chromo inh: 0.9%; BAZ2B block: 2.6%; JMJD2A Tudor: 14.1µM*; G9a block: -4.3%[12.7 µM]

What do the screens show for `O=C(c1ccco1)N1CCN(C(c2ccccc2Cl)c2nnnn2Cc2ccco2)CC1` (configuration not stated)?
Sfp PPTase inh: 50.1µM*; HP1b chromo inh: -13.1%; BAZ2B block: inconclusive; JMJD2A Tudor: -5.3%[11.4 µM]; G9a block: -21.0%[59 µM]

How did CCOc1cc(/C=N/Nc2nc(-c3cccc(S(=O)(=O)N4CCCC4)c3)cs2)ccc1O do in these assays?
Sfp PPTase inh: inconclusive; HP1b chromo inh: -6.7%; BAZ2B block: inconclusive; JMJD2A Tudor: inconclusive; G9a block: 35.5µM*

How did Cc1c(CCNC(=O)c2ccc(Br)o2)sc2nc(-c3ccc(F)cc3)nn12 do in these assays?
HP1b chromo inh: 23.8%; BAZ2B block: -23.1%; JMJD2A Tudor: 50.1µM*; G9a block: -4.6%[59 µM]

What do the screens show for `O=C(COc1ccc(Cl)cc1)Nc1nnc(-c2ccco2)o1`?
Sfp PPTase inh: 6.1%; HP1b chromo inh: 26.0%; BAZ2B block: 22.4µM*; JMJD2A Tudor: 28.2µM*; G9a block: -29.5%

Results for CC(C)c1ccc(S(=O)(=O)N2CCN(CC(=O)Nc3ccc(Cl)cc3F)CC2)cc1 ?
HP1b chromo inh: 38.4%; BAZ2B block: 11.6%; JMJD2A Tudor: -10.1%; G9a block: -9.8%[12.7 µM]

How did CCOC(=O)c1c(CSc2ccsc2)n(C)c2cc(Br)c(O)c(CN(C)C)c12 do in these assays?
Sfp PPTase inh: -21.1%; HP1b chromo inh: -23.8%; BAZ2B block: inconclusive; JMJD2A Tudor: inconclusive; G9a block: 31.6µM*

How did Fc1ccc(Nc2nc(N/N=C/c3ccco3)nc(N3CCCCC3)n2)cc1 do in these assays?
Sfp PPTase inh: 0.1%; HP1b chromo inh: -8.5%; BAZ2B block: inconclusive; JMJD2A Tudor: inconclusive; G9a block: 39.8µM*

How did CN(C)c1ccc(/C=C(\C#N)c2nc(-c3ccc(Cl)c(Cl)c3)cs2)cc1 do in these assays?
HP1b chromo inh: 39.3%; BAZ2B block: -3.3%; JMJD2A Tudor: -7.5%; G9a block: inconclusive

Results for CN1C(=O)N(CC(=O)N2CCN(c3ccccc3F)CC2)C(=O)C12CCCCC2 ?
HP1b chromo inh: 30.8%; BAZ2B block: 5.5%; JMJD2A Tudor: -21.2%; G9a block: -12.6%[12.7 µM]

Results for CCc1nc(NCC(C)C)c(C#N)c2c1COC(C)(C)C2 ?
Sfp PPTase inh: 8.4%; HP1b chromo inh: 41.7%; BAZ2B block: -2.9%; JMJD2A Tudor: 8.0%; G9a block: -5.5%[59 µM]

Results for Cc1ccc(NC(=O)CN(C)C(=O)c2cccc(S(=O)(=O)N3CCc4ccccc43)c2)cc1 ?
HP1b chromo inh: 39.4%; BAZ2B block: 0.9%; JMJD2A Tudor: -23.2%; G9a block: inconclusive

Results for O=C(CC1(O)C(=O)N(C/C=C/c2ccccc2)c2ccccc21)c1ccccn1 (configuration not stated) ?
Sfp PPTase inh: -6.4%; HP1b chromo inh: -19.3%; BAZ2B block: -32.0%; JMJD2A Tudor: inconclusive; G9a block: 50.1µM*

What do the screens show for `CCn1c(-c2ccc(OC)c(OC)c2)n[nH]c1=S`?
Sfp PPTase inh: inconclusive; HP1b chromo inh: -3.1%; BAZ2B block: 0.1%; JMJD2A Tudor: 3.55µM*; G9a block: 2µM*

How did O=C(CC1C(=O)NCCN1Cc1ccc(F)cc1Cl)NCc1ccon1 (configuration not stated) do in these assays?
Sfp PPTase inh: 18.1%; HP1b chromo inh: 42.6%; BAZ2B block: -15.8%; JMJD2A Tudor: -9.7%; G9a block: 31.6µM*

What do the screens show for `COc1ccc(OCC(O)CN2CCCCCC2)cc1` (configuration not stated)?
Sfp PPTase inh: -12.6%; HP1b chromo inh: inconclusive; BAZ2B block: 50.1µM*; JMJD2A Tudor: 3.98µM*; G9a block: 8.91µM*

What do the screens show for `O=C(O)c1cccnc1SCC(=O)N1CCCCCC1`?
Sfp PPTase inh: 5.1%; HP1b chromo inh: 51.9%; BAZ2B block: -0.4%; JMJD2A Tudor: -17.5%; G9a block: 50.1µM*
